Among the data in PubChem BioAssay are composite z-score and z-score values, retold here.

SMILES strings stand for the structures. The source made the active and inactive calls.

Experiment [1] concerns PRMT1 (protein arginine N-methyltransferase 1). Put plainly: PRMT1 binders on small-molecule microarrays, primary screen, biochemical, small-molecule microarray, 635 nm fluorescence (AID 1088).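 Further: binding of Prmt1 protein to compounds spotted on small-molecule microarray slides.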 The conditions noted are these: small-molecule microarray binding, higher = more signal.
Experiment [2] is described as follows: yeast growth modulation, basal conditions, primary screen, YJM789 clinical isolate, OD600, 24 h (AID 1089).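 Further: growth of clinical yeast isolate S. cerevisiae YJM 789 seeded 1000 cells per well; test concentration not given here.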 The conditions noted are these: S. cerevisiae YJM789 growth, higher = more signal, called active from +8 up or from −8 down.
Experiment [3] in a line: fission yeast growth modulation, primary screen, strain 972, OD600, 24 h, no modulator (AID 1090).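 Further: basal condition with compound alone and no growth modifier present; test concentration not given here.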 As to conditions: S. pombe 972 growth, higher = more signal, called active from +8 up or from −8 down.
The nature of experiment [4]: S. cerevisiae growth modulation with rapamycin, primary screen, strain BY4716, OD600, 96 h (AID 1091). Further: test concentration not given here. The conditions noted are these: higher = more signal, called active from +8 up or from −8 down.
Experiment [5] has as its target Torsin-1A-interacting protein 2 (Homo sapiens) (UniProt Q8NFQ8). Put plainly: LULL1 binders on small-molecule microarray, primary screen, cell lysate, human LULL1 lysate, 635/667 nm fluorescence (AID 1092).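 Further: probe is lysate of COS7 cells overexpressing human LULL1; score merges per-feature 667 nm fluorescence with signal-to-noise.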 The conditions noted are these: hLULL1 lysate binding, 635 nm fluorescence, higher = more signal.
Experiment [6] in a line: E. coli growth modulation, two-sided OD650, primary screen, E. coli filamentation project, strain DRC41, 24 h (AID 1093).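 Further: MC1000 strain lacking acrAB efflux and sulA so SOS filamentation is blocked; test concentration not given here.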 The conditions noted are these: OD650, 24 h, higher = more signal, called active from +8 up or from −8 down.
Experiment [7] in a line: small-molecule microarray binders of probe aLefty2, primary screen, biochemical, biotinylated probe, 635/667 nm fluorescence (AID 1094).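 Further: score merges spot fluorescence near 667 nm with spot signal-to-noise ratio.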 The conditions noted are these: higher = more signal.
In experiment [8] the test system is Noggin (protein binding on small-molecule microarray). Put plainly: Noggin binders on small-molecule microarray, primary screen, biochemical, 635/667 nm fluorescence (AID 1095).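 Further: score merges 667 nm feature fluorescence with signal to noise over triplicate slides.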 As to conditions: 635 nm fluorescence, higher = more signal.
Experiment [9] concerns the target Neurogenic locus notch homolog protein 3 (Homo sapiens) (UniProt Q9UM47). Put plainly: NOTCH3 binders on small-molecule microarray, primary screen, biochemical, 635/667 nm fluorescence (AID 1096). As to conditions: NOTCH3 binding, 635 nm fluorescence, higher = more signal.
A short description of experiment [10]: small-molecule microarray binders of probe aEGFR, primary screen, biochemical, biotinylated probe, 635/667 nm fluorescence (AID 1097).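 Further: probe is a biotinylated anti-EGFR antibody binding compounds printed on slides; score combines fluorescence near 667 nm and signal to noise of each spot.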 The conditions noted are these: higher = more signal.
Experiment [11] has as its system Plasmodium falciparum Sir2 (PF13_0152, Sir2A). Put plainly: pfSir2 binders on small-molecule microarrays, primary screen, biochemical, small-molecule microarray, 635 nm fluorescence (AID 1098).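 Further: score merges spot fluorescence intensity with its signal-to-noise ratio.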 As to conditions: small-molecule microarray binding, fluorescence 635 nm; higher = more signal.
Experiment [12] in a line: small-molecule microarray binders of probe aDKK1, primary screen, biochemical, biotinylated probe, 635/667 nm fluorescence (AID 1099).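 Further: score merges 667nm spot fluorescence with signal to noise across triplicate slides; reference of the scale not given here.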 As to conditions: higher = more signal.
Experiment [13] can be described thus: small-molecule microarray binders of probe aCHRDL2, primary screen, biochemical, biotinylated probe, 635/667 nm fluorescence (AID 1100). As to conditions: higher = more signal.
The nature of experiment [14]: splicing luciferase reporter signal modulators, primary screen, spliceosome inhibition project, cell-based, HEK293, splice +/- reporter (AID 1101).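 Further: HEK293 cells carrying a splicing-competent luciferase reporter gene; test concentration not given here.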 The conditions noted are these: luminescence, 24 h, higher = more signal, called active from +8 up or from −8 down. (In general: Reporter assays use an easily measured gene product as a stand-in for the process of interest.)

Experiment [15] has as its target Fibroblast growth factor 10 (Homo sapiens) (UniProt O15520). Put plainly: FGF10 binders on small-molecule microarrays, primary screen, biochemical, small-molecule microarray, 635 nm fluorescence (AID 1102). The conditions noted are these: FGF10 binding, fluorescence 635 nm, higher = more signal.
Experiment [16] relates to glycogen synthase kinase-3 (GSK3A per assay name; protocol says GSK3B). Put plainly: GSK3 binders on small-molecule microarrays, primary screen, biochemical, small-molecule microarray, 635 nm fluorescence, GSK3A (AID 1103). Further: the record names both GSK3A and GSK3B. As to conditions: small-molecule microarray binding, fluorescence 635 nm; higher = more signal.
The target of experiment [17] is Epidermal growth factor receptor (Homo sapiens) (UniProt P00533). Put plainly: EGFR binders on small-molecule microarrays, primary screen, biochemical, small-molecule microarray, 635 nm fluorescence (AID 1104).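 Further: score merges 667 nm emission intensity with spot signal to noise over triplicate slides.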 The conditions noted are these: EGFR binding, higher = more signal.
Chain of Epidermal growth factor receptor (Homo sapiens) (P00533 whole entry, looked up): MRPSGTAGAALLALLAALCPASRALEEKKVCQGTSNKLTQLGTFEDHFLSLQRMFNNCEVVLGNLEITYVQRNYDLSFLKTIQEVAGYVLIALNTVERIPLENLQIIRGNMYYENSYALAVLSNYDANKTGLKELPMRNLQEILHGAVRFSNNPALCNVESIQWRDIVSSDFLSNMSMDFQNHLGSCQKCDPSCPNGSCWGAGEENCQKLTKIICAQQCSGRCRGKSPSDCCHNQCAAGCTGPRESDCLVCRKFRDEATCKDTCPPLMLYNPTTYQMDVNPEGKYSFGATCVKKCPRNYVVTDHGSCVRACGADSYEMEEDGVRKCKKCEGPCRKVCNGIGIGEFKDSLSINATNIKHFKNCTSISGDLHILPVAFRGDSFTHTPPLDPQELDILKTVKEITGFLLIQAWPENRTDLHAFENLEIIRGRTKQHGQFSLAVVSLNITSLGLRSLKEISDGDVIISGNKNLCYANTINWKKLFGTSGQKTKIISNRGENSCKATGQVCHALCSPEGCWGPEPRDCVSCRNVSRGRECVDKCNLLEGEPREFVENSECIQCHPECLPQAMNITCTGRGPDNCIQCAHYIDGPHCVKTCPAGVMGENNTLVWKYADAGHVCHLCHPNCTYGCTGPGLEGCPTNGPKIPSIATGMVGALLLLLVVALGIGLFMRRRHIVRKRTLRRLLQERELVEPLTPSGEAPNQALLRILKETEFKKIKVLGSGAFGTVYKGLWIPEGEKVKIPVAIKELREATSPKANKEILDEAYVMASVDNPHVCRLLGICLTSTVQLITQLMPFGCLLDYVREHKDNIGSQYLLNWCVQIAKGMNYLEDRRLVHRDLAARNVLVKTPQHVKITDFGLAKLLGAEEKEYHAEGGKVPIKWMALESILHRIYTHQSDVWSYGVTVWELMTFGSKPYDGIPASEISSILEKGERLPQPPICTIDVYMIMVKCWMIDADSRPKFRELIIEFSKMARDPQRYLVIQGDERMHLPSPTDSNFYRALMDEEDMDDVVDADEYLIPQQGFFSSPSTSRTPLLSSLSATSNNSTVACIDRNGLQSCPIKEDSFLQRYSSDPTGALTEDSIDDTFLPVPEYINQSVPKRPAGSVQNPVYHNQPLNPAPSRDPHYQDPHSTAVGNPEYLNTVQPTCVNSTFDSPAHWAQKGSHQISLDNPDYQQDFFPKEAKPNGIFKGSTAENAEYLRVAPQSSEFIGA
Experiment [18] deals with Follistatin-related protein 3 (Homo sapiens) (UniProt O95633). Put plainly: FSTL3 binders on small-molecule microarrays, primary screen, biochemical, small-molecule microarray, 635 nm fluorescence (AID 1105).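 Further: score merges emission near 667 nm and signal to noise per printed spot across three slides.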 The conditions noted are these: FSTL3 binding, higher = more signal.
Chain of Follistatin-related protein 3 (Homo sapiens) (O95633 whole entry, looked up): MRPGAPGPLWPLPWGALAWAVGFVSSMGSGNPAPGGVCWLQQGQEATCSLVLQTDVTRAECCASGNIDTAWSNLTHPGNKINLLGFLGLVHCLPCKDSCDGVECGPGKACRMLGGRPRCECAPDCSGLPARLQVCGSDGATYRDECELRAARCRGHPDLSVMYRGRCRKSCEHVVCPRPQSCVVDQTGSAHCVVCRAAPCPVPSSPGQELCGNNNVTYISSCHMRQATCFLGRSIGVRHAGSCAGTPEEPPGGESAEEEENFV
In experiment [19] the target is Dickkopf-related protein 1 (Homo sapiens) (UniProt O94907). Put plainly: DKK1 binders on small-molecule microarrays, primary screen, biochemical, small-molecule microarray, 635 nm fluorescence scan (AID 1106).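 Further: score merges emission near 667 nm with signal to noise over three replicate slides.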 The conditions noted are these: DKK1 binding, higher = more signal.
Chain of Dickkopf-related protein 1 (Homo sapiens) (O94907 whole entry, looked up): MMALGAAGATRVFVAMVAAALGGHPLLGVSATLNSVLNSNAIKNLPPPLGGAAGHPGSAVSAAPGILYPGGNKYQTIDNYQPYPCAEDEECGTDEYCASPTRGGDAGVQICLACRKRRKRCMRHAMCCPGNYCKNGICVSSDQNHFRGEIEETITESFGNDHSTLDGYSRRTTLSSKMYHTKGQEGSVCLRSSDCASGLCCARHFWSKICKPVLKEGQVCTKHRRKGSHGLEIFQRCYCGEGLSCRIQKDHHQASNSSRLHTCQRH
Experiment [20] has as its system Inhibin beta A chain (activin A). Put plainly: INHBA (activin A) binders on microarrays, primary screen, biochemical, small-molecule microarray, 635 nm fluorescence scan (AID 1107).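 Further: mouse activin A protein probed at 4.33 µg/mL on printed slides; score merges bound-protein fluorescence near 667 nm with spot signal-to-noise.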 The conditions noted are these: small-molecule microarray binding, higher = more signal.

Chain of Torsin-1A-interacting protein 2 (Homo sapiens) (Q8NFQ8 whole entry, looked up): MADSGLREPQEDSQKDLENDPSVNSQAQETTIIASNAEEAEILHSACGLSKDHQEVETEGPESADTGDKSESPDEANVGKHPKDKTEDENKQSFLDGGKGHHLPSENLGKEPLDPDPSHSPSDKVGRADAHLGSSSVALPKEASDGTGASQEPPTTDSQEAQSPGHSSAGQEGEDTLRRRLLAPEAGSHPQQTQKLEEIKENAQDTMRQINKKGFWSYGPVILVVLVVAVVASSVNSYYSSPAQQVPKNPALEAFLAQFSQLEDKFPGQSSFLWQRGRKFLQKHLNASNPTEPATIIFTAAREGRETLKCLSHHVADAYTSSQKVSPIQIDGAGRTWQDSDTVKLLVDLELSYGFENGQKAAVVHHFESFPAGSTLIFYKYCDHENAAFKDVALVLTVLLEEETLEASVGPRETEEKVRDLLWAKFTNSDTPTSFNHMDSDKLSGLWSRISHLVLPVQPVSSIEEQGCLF
Chain of Neurogenic locus notch homolog protein 3 (Homo sapiens) (Q9UM47 whole entry, looked up): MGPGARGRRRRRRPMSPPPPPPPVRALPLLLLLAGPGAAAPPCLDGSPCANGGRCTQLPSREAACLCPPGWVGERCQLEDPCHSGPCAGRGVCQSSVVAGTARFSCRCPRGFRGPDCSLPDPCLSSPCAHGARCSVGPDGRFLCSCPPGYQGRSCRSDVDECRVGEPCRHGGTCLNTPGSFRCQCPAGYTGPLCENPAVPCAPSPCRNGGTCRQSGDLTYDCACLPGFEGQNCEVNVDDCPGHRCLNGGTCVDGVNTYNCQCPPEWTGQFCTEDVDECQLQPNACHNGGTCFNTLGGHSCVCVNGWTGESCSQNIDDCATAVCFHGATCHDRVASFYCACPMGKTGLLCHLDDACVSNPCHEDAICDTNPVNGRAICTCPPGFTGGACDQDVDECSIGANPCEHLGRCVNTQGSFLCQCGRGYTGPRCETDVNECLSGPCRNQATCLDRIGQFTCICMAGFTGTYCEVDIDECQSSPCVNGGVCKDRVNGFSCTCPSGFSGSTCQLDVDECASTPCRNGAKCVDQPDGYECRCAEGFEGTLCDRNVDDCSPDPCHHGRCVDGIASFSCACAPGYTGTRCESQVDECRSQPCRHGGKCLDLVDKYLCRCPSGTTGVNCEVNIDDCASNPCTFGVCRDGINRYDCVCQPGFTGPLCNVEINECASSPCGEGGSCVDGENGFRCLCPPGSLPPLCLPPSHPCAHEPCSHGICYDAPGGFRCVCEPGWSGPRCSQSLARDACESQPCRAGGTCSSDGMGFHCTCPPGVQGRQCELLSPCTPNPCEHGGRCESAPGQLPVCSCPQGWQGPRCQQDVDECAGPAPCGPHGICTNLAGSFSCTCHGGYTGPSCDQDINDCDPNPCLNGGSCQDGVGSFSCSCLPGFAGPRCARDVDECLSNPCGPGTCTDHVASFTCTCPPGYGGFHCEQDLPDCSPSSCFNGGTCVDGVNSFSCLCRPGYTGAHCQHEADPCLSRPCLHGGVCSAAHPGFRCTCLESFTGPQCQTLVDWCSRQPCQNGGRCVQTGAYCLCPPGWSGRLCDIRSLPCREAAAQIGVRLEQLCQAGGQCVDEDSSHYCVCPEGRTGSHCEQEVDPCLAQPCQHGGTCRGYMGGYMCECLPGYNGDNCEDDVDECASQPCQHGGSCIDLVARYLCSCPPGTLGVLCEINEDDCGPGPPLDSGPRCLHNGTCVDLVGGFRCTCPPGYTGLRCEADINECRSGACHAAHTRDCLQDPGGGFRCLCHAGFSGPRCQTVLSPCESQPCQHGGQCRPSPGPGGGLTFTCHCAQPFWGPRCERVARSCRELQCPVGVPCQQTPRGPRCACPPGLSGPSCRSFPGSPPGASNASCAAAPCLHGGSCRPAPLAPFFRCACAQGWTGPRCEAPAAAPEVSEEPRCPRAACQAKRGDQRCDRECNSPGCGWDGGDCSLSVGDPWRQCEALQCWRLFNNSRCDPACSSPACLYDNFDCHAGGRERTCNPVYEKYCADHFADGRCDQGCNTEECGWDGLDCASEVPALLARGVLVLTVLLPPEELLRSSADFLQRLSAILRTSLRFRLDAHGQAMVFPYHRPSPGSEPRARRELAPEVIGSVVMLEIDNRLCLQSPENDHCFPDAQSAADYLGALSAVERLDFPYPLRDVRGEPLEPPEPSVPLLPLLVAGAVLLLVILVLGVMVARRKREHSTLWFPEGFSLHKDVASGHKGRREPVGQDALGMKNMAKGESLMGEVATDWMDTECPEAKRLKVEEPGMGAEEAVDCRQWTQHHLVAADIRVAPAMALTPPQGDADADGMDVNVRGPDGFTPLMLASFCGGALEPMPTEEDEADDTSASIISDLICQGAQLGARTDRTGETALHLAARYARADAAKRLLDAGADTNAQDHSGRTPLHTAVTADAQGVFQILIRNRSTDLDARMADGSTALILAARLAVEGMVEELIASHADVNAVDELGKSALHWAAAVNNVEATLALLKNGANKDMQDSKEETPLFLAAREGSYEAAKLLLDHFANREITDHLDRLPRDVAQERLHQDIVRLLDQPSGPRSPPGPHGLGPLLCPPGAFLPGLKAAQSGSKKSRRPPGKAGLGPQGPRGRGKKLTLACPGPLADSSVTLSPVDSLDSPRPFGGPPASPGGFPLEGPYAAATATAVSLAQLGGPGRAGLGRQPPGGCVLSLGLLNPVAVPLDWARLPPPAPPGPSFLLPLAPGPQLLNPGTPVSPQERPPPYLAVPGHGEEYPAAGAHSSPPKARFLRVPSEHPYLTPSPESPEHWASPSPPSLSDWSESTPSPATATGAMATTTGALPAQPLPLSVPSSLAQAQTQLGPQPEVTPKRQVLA
Chain of Fibroblast growth factor 10 (Homo sapiens) (O15520 whole entry, looked up): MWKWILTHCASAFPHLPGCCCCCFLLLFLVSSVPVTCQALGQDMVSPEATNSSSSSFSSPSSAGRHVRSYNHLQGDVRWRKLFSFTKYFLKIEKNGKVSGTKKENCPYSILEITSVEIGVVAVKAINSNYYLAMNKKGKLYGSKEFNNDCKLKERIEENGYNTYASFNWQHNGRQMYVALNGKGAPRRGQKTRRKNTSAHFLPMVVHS

For `CN1C(=O)C2C=CC(C(O)C3=C[C@H]4C[C@@H](C3)C4(C)C)N(Nc3ccc([N+](=O)[O-])cc3[N+](=O)[O-])C2C1=O` (stereo not given in full), the composite z-score in [1] turned out to be 1.49; in experiment [5] it was 3.28; in experiment [7] it was 0.256; in [8], 0.0179; in [9], 1.02; in experiment [10], 0.213. Besides, the composite z-score in experiment [11] is 1.22; in experiment [12], 1.34; in experiment [13] it was 1.07; in experiment [15], 0.721; in experiment [16], 1.28; in experiment [17], 0.21. Besides, the figures for the composite z-score in experiment [18], in [19] and in [20] were 0.988, -0.446 and 0.844, respectively. Further, the z-score in [2] is 1.07 (inactive); in [3], 0.595 (inactive); in experiment [4], 1.96 (inactive); in [6], -0.43 (inactive); in experiment [14], 0.674 (inactive).

`C=C[C@H](OC)[C@@H](OC(=O)Nc1ccc(SC)cc1)c1ccc(OCCO)cc1`: the composite z-score in [1] was 1.15; in [5], 2.67; in experiment [7] it was -0.0478; in [8], -0.555; in [9] it was -0.179; in experiment [10] it was 0.507. Also, the composite z-score was 1.08 in [11]; 0.242 in [12]; 0.796 in experiment [13]; 0.141 in [15]; 0.0735 in experiment [16]; -0.196 in experiment [17]. Also, the composite z-score in experiment [18] is -0.275; in [19] it was 0.155; in [20] it was -0.176. For the same compound, the z-score in [2] was 0.458 (inactive); in experiment [3], -0.339 (inactive); in experiment [4], 0.513 (inactive); in experiment [6], 1.15 (inactive); in [14] it was -1.96 (inactive).

Regarding `CCCNC(=O)[C@@]1(C)c2ccccc2C(=O)N(Cc2ccc(OC(F)(F)F)cc2)[C@H]1c1ccc(CO)cc1`, the composite z-score in [1] is 0.294; in experiment [5], -0.416; in experiment [7] it was 0.0241; in experiment [8] it was -0.432; in experiment [9], 0.13; in [10], -0.18. For the same compound, the composite z-score in experiment [11] was 1.57; in [12], 0.0743; in [13], 0.666; in [15], 0.0672; in experiment [16], 0.0816; in [17] it was -1.02. The composite z-score in [18] is -0.401; in [19], -0.977; in experiment [20], 0.427. Also, the z-score is -0.446 (inactive) in experiment [2]; 0.242 (inactive) in [3]; -0.548 (inactive) in experiment [4]; 0.922 (inactive) in experiment [6]; -0.129 (inactive) in [14].

Regarding `C=CCC(OC(C)=O)[C@@H]1[C@@H](N(Cc2ccc(-c3ccccc3)cc2)C(=O)c2ccc(C)cc2)c2cc(OCCCO)ccc2N1C(=O)Cc1ccc(OC)cc1` (stereo not given in full), the composite z-score in experiment [1] was 1.1; in [5], 0.178; in [7], -0.166; in experiment [8], 0.0438; in experiment [9] it was 0.338; in [10], -0.109. The composite z-score in experiment [11] was 1.36; in [12], -0.0745; in experiment [13], -0.216; in experiment [15] it was 0.191; in experiment [16] it was -0.159; in [17], 0.0485. Moreover, the composite z-score in experiment [18] amounted to 0.0762; in experiment [19] it was 0.22; in experiment [20], 1.23. In addition, the z-score in experiment [2] was -2.3 (inactive); in [3], -1.13 (inactive); in experiment [4], -0.713 (inactive); in experiment [6] it was 1.26 (inactive); in experiment [14] it was -1.03 (inactive).

`CC(=O)NCCCC[C@@H]1NC(=O)[C@@H]2C[C@H](C(=O)NCCCCCC[N+](C)(C)C)[C@H](c3cccc(OCCO)c3)N2C1=O`: the composite z-score was 1.54 in experiment [1]; 2.46 in [5]; 0.0283 in experiment [7]; 1.03 in experiment [8]; 1.02 in experiment [9]; -0.115 in [10]. Also, the composite z-score was 1.13 in experiment [11]; -0.145 in [12]; -0.0962 in [13]; 1.23 in experiment [15]; 1.27 in experiment [16]; 0.341 in experiment [17]. In addition, the composite z-score in experiment [18] is 1.25; in experiment [19] it was 1.45; in experiment [20] it was 0.811. Also, the z-score in experiment [2] is 0.801 (inactive); in experiment [3], 0.385 (inactive); in experiment [4], 1.1 (inactive); in experiment [6], -0.104 (inactive); in [14], -0.0513 (inactive).
